An excerpt weighted towards active compounds, which were near 6.9% of everything screened.
Giardia kill: Giardia lamblia killing; Giardia lamblia trophozoite viability; activity change, % at 7.66 µM, hits read low; hit rate 0.15% among 340,000; AID 540267; in the data active = activity change below about -80%; inconclusive = between about -30% and that limit;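 note: parasites exposed to compound for two days anaerobically before the ATP read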
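Giardia lamblia trophozoites (100 cells/well) were incubated with compounds for 48 h at 37 deg C under anaerobic conditions. Viability was read as ATP content by one-step luminescence after 15-30 min at room temperature.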
SW480 rerep: inducers of DNA re-replication in SW480 colon cancer cells. SW480 DNA re-replication, Hoechst DNA content imaging, 48 h. Potency, µM (doses to about 46.1 µM), hits mostly activators. hit rate 1.8% among 340,000. AID 624297; note: nearly all actives have a fitted effect of over 55% in size
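250 cells/well; 23 nL cpd via pin tool; 48 hr, 37 C, 5% CO2; Hoechst 40 min; imager read of total nuclear intensity, ex 405/em 500-530 nm.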
Vif-APOBEC3F blk: Vif-A3F binding inhibition | hit rate 0.2% among 390,000 | HeLa A3F-eYFP + Vif (tagged APOBEC3F with the HIV-1 protein that degrades it), YFP fluorescence increase | Potency, µM (titrated, usually from 46.1 µM); note: nearly all actives have a fitted effect of over 65% in size
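HeLa cells stably expressing Vif plus C-terminally eYFP-tagged A3F were seeded, incubated overnight at 37 deg C, dosed with compound, incubated overnight again at 37 deg C. Yellow fluorescence (Ex 488/Em 500-530) reported blocked Vif-mediated A3F-eYFP degradation.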
Vif-A3G inh: blocks the Vif interaction with human APOBEC3G; Q9HC16; HeLa A3G-eYFP + Vif (tagged APOBEC3G with the HIV-1 protein that degrades it), YFP fluorescence, overnight; Potency, µM (doses to about 46.1 µM), most hits filed as inhibitors; hit rate 0.076% among 410,000; note: nearly all actives have a fitted effect of over 60% in size
Target sequence (Q9HC16 whole entry, looked up): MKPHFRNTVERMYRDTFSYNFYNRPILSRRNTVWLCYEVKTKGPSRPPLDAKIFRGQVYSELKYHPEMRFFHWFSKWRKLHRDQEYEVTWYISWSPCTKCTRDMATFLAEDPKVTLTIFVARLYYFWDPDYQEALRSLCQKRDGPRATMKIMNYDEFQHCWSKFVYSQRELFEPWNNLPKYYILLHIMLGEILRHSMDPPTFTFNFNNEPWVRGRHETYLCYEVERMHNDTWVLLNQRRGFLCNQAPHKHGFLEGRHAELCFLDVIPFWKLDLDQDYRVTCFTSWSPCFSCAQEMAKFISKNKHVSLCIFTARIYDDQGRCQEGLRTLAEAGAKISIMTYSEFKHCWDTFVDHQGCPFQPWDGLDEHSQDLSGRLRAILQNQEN
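HeLa cells stably expressing Vif and C-terminally eYFP-tagged A3G, seeded overnight at 37 deg C, then exposed to compound by pintool overnight at 37 deg C. Rise in yellow fluorescence (Ex 488/Em 500-530, Acumen) marks blocked Vif-driven A3G degradation.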
MCF10A rereplic: DNA re-replication induction in MCF 10a cells; MCF 10A DNA re-replication, Hoechst nuclear intensity, 48 h; hit rate 2.9% among 350,000; Potency, µM (top dose mostly 46.1 µM), actives largely listed as activators; note: nearly all actives have a fitted effect of over 50% in size
IL-1B inflam inh: inflammasome signaling inhibition, IL-1 beta readout; hit rate 4.7% among 360,000; activity change, % at 57.5 µM; THP-1 LPS/ATP IL-1B secretion, AlphaLISA, 16 h; stronger effect = lower value; in the data active = activity change below about -50%; inconclusive = mostly about -30% to -49%
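Secreted IL-1B measured by AlphaLISA bead assay after 16 h compound exposure of THP-1 cells; compounds (final up to 57.5 uM) added 1 h before LPS (250 ng/mL) and ATP (1.25 mM) stimulation; lower signal means less secretion.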
Numbers stand for hits; . = inactive; ? = inconclusive; / = no result given; [ ] = remark or other dose. Unless noted, calls come from the whole dose curve; as a rule, active = well fitted curve in the direction sought with a large enough effect; inconclusive = small, poorly fitted or top-dose-only effect, or another doubt; inactive = no such curve, though single readings can be large; an effect the other way counts as inactive or inconclusive.

SMILES	Giardia kill	SW480 rerep	Vif-APOBEC3F blk	Vif-A3G inh	MCF10A rereplic	IL-1B inflam inh
Cc1cc(=O)n2[nH]c(NC(=O)c3cccc(Cl)c3)nc2n1	/	/	.	.	/	/
Cc1ccc(C)c(CN2CCC(CNC(=O)Nc3ccc(Cl)cc3)CC2)c1	.	.	.	.	.	-94.6
COc1ccccc1NC(=O)CCCCCN1C(=O)c2cccc3cccc(c23)C1=O	.	.	.	.	.	.
CCN(c1ccccc1)S(=O)(=O)c1c(-c2ccc(C)cc2)csc1C(=O)OC	.	/	.	.	/	/
Cc1ccc(SCC(Cc2ccccc2)N2CCN(C)CCC2=O)cc1 (configuration not stated)	.	/	/	.	/	/
COc1ccc(Cn2c(NCC(C)C)nc3c2c(=O)n(C)c(=O)n3C)cc1	/	/	.	.	/	/
COc1ccc(NC(=O)CSc2nc(N)c(C#N)cc2C#N)cc1	.	.	.	.	.	.
CCN(CC)C(=O)Cn1nnc(-c2ccc(S(C)(=O)=O)cc2)n1	.	?	.	.	.	.
CC(C)(C)S(=O)N1Cc2cc(C(=O)NCc3ccc4c(c3)OCO4)nc(-c3cccc(-c4cc5ccccc5o4)c3)c2[C@@H]1CCO (some centres not stated)	/	/	/	.	/	.
Cc1cc(NC(=O)CCSc2ccccc2)ccc1Br	.	.	.	.	?	-67
N#C/C(=C(/O)CN1CCOCC1)c1nc(-c2ccccc2)cs1	.	.	.	.	.	.
O=C(NC1CCCC1)c1ccc2c(c1)N(Cc1ccccc1)CCS2	.	.	.	.	.	.
Cc1ccc(NC(=O)CN2C(=O)CSc3ccc(S(=O)(=O)N4CCCCC4)cc32)cc1	.	.	.	.	.	-89
COc1cc(-c2noc(C)c2-c2ccc(N(C)C)nc2)cc(OC)c1OC	.	0.291µM	.	.	?	.
COc1cccc(C2NC(=S)NC(C)=C2C(=O)c2ccccc2)c1OC (configuration not stated)	.	5.8µM	.	?	?	.
Cc1ccc(NC(=O)c2oc3c(c2C)-c2[nH]ncc2CC3)c(Cl)c1	/	/	.	.	/	/
O=[N+]([O-])c1ccc(CSc2ccccn2)cc1	.	.	.	.	.	.
CCN1CCN(c2cc(C)c3cc(NC(=O)c4ccccc4F)ccc3n2)CC1	/	/	.	.	/	/
Cc1cc(=O)c2c([nH]1)c(C)cc1[nH]c(C)c(C)c12	.	9.2µM	.	.	.	.
CC1(C)OC2CC3C4CC(F)C5=CC(=O)C=CC5(C)C4(F)C(O)CC3(C)C2(C(=O)CO)O1 (configuration not stated)	.	.	.	.	.	-50
CS(=O)(=O)c1nc(-c2ccccc2)cc(C(F)(F)F)n1	.	?	.	.	2.6µM	-96
Fc1ccc(/C=N/n2c(C3CCCCC3)n[nH]c2=S)cc1	.	.	.	.	?	.
Nc1nc(N)nc(-c2cc(F)ccc2O)n1	.	?	.	.	?	-99
CCOc1cc(/C=C2\CCn3c2nc2cc(Cl)ccc2c3=O)ccc1O	.	10µM	.	.	13µM	.
CN(C)c1ccc(C(CNC(=O)c2ccccc2F)c2c[nH]c3ccccc23)cc1 (configuration not stated)	.	.	.	.	.	.
SMILES	Giardia kill	SW480 rerep	Vif-APOBEC3F blk	Vif-A3G inh	MCF10A rereplic	IL-1B inflam inh
O=C(NCc1cc(C(F)(F)F)cc(C(F)(F)F)c1)C1CC(c2c(Cl)cccc2Cl)=NO1 (configuration not stated)	.	.	.	.	.	-50
COc1ccc(CCNC(=O)CSc2nc3ccccc3nc2Cc2ccc(Cl)cc2)cc1OC	/	/	.	.	/	/
Cn1c(CN2CCCCC2)nc2cc(NC(=O)c3cccc(Br)c3)ccc21	.	.	.	.	?	-78
O=C(Nc1nc2ccccc2[nH]1)c1ccccc1OC(F)F	?	.	.	.	.	.
CCn1c(C)cs/c1=N\S(=O)(=O)c1ccccc1	.	.	.	.	.	.
N/C(Cc1nc(-c2ccc(F)cc2)cs1)=N\O	.	.	.	.	.	-54
CN(C)CCOc1ccc2c(c1)C(=O)C(=Cc1ncc([N+](=O)[O-])n1C)C2	/	/	?	11µM	/	-51
Cc1ccc2c(c1)c1c3n2CCN(C(=O)c2cccc(C(F)(F)F)c2)C3CCC1 (configuration not stated)	/	/	.	.	/	/
CC(=O)c1ccc(OCC(O)CN2CCN(CC(O)COc3ccc(C(C)=O)cc3)CC2)cc1 (configuration not stated)	.	.	.	.	.	.
COc1ccc(C)cc1NC(C)C(=O)c1c[nH]c2ccccc12 (configuration not stated)	/	/	/	.	/	/
C=CC[C@@H](Cc1ccc(F)cc1)C(=O)OC[C@H]1CCCN1C(=O)[C@@H](CC=C)CC(=O)N(CCO)Cc1ccccc1	.	.	.	.	.	-56.0
O=C(NN=C(Cc1ccccc1)Cc1ccccc1)c1ccccc1O	.	18.4µM	.	.	.	.
C[C@H]1CN([C@@H](C)CO)C(=O)Cc2cc(NC(=O)CCC(F)(F)F)ccc2O[C@H]1CN(C)C(=O)Nc1ccc(F)cc1	.	.	.	.	.	.
CCN(CC)C(=O)c1ccc(COc2ccccc2Cl)cc1	.	.	.	.	.	-59
Cc1ccc(-n2nnnc2-c2cnc3ccc(Cl)cc3c2-c2ccccc2)cc1	.	?	.	.	21µM	.
Cc1ccc(/C=N/Nc2nc3ccccc3s2)o1	.	.	?	.	?	?
CCOc1cccc(-c2nn(-c3ccccc3)cc2/C=C(/C#N)C(=O)NCCCn2ccnc2)c1	.	?	?	.	20.6µM	-98.9
COc1cc(NC(=O)CCS(=O)(=O)c2ccc3c(c2)CC(=O)N3C)cc(OC)c1OC	/	/	.	.	/	/
COc1ccc(C(=O)/C=C/C(=O)N(CC(=O)NC2CCCCC2)Cc2ccccc2OC)c(O)c1	.	3.3µM	.	.	?	-100
Cc1onc(-c2ccccc2Cl)c1C(N)=O	.	.	.	.	.	.
COc1cc(/C=c2\[nH]c(=O)/c(=C/c3cc(OC)c(OC)c(OC)c3)[nH]c2=O)cc(OC)c1OC	/	/	/	.	/	/
Cc1nn(C(=O)c2cccc([N+](=O)[O-])c2C)c(C)c1S(=O)(=O)N1CCOCC1	/	/	.	.	/	/
CCc1ccc(-n2nc(CO)c(C(=O)NC)n2)cc1	/	/	.	.	/	/
COc1ccc(-c2oc3cccnc3c2/C=C/c2ccc(OC)c(OC)c2)cc1	.	1.6µM	.	.	?	?
CCOC(=O)/C(Sc1nc(-c2ccccc2)cc(-c2ccccc2)c1C#N)=C(\C)O	.	11.6µM	.	.	3.66µM	.
Cc1ccc(-c2nc(-c3ccccn3)no2)cc1	-90	.	.	.	.	.
Cc1ccc(NC(=O)C2CCN(c3cc(C)nc4c(-c5ccc(Cl)cc5)c(C)nn34)CC2)c(C)c1	/	/	.	.	/	/
COc1ccc(Cl)cc1Nc1nc(NCCO)nc(N2CCCC2)n1	.	.	.	.	.	.
N#Cc1cc2c(nc1SCC(=O)Nc1sc3c(c1C#N)CCC3)CCC2	.	.[9.22 µM]	.	.	?	.

High-throughput results: PubChem, National Center for Advancing Translational Sciences (NCATS)
